Assay results reported in PubChem BioAssay AID1159580 (chemical genetic matrix, 2015).
Where “and” joins values, the source holds several entries; their conditions need not be identical. Equal entries are not always repeated. Screen size: about 5,500 compounds; about 2,000 (36%) were called active. Not shown: some 18% with an inconclusive outcome. Rule as the data show it: active = normalized growth mostly below about 0.91 (no sharp cut-off); inconclusive = no clear call, values can overlap the other calls; inactive = mostly above about 0.92. This is one part of the list.

Test: chemical genetic growth profiling, strain panel (AID 1159580);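 also: tested at 20 µM; growth read once vehicle control cultures reached saturation at 30 °C; 1 = growth at the plate median or of vehicle wells; lower values mean less growth of the strain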
Conditions: S. cerevisiae deletion strains, growth OD

Measured: normalized growth

C[C@@H]1CC[C@H]2C(C)(C)C3CC12CC[C@@]3(C)O (stereo partly specified)
inactive: locus YAL021C, strain ccr4, active compounds read low 0.942 | locus YAL026C, strain drs2, active compounds read low 0.918 | locus YBR021W, strain FUR4, active compounds read low 0.935 | locus YBR171W, strain sec66, active compounds read low 0.962 | locus YBR229C, strain ROT2, active compounds read low 1.02 | locus YCL029C, strain bik1, active compounds read low 1.01 | locus YCL061C, strain MRC1, active compounds read low 0.952 | locus YCL069W, strain vba3, active compounds read low 0.977 | locus YCR088W, strain abp1, active compounds read low 0.976 | locus YDL035C, strain GPR1, active compounds read low 0.979 | locus YDL040C, strain nat1, active compounds read low 0.952 | locus YDL074C, strain BRE1, active compounds read low 0.913 | locus YDL101C, strain DUN1, active compounds read low 0.988 | locus YDL185W, strain tfp1, active compounds read low 0.99 | locus YDR001C, strain nth1, active compounds read low 1.01 | locus YDR101C, strain arx1, active compounds read low 0.939 | locus YDR150W, strain NUM1, active compounds read low 1.02 | locus YDR162C, strain NBP2, active compounds read low 1 | locus YDR318W, strain mcm21, active compounds read low 0.95 | locus YDR334W, strain swr1, active compounds read low 1 | locus YDR335W, strain msn5, active compounds read low 0.928 | locus YDR388W, active compounds read low 0.969 | locus YDR502C, strain sam2, active compounds read low 0.924 | locus YEL037C, strain rad23, active compounds read low 0.973 | locus YER110C, active compounds read low 0.984 | locus YER167W, strain BCK2, active compounds read low 0.948 | locus YGL078C, strain dbp3, active compounds read low 0.955 | locus YGL167C, strain pmr1, active compounds read low 1.01 | locus YGL227W, strain vid30, active compounds read low 0.969 | locus YGL248W, strain PDE1, active compounds read low 0.968 | locus YGR135W, strain pre9, active compounds read low 0.922 | locus YGR252W, strain gcn5, active compounds read low 0.97 | locus YHR013C, strain ard1, active compounds read low 0.961 | locus YHR030C, strain SLT2, active compounds read low 0.93 and 0.993 | locus YHR079C, strain IRE1 (second series), active compounds read low 1.02 | locus YHR079C, strain IRE1, active compounds read low 0.99 | locus YHR094C, strain hxt1, active compounds read low 0.992 | locus YHR129C, strain ARP1, active compounds read low 0.968 | locus YHR200W, strain rpn10, active compounds read low 0.941 | locus YIL066C, strain RNR3, active compounds read low 0.937 | locus YIL073C, strain SPO22, active compounds read low 0.974 | locus YIL125W, strain kgd1, active compounds read low 0.959 | locus YIR030C, strain dcg1, active compounds read low 0.987 | locus YJL092W, strain hpr5, active compounds read low 0.968 | locus YJL095W, strain BCK1, active compounds read low 0.927 and 1.01 | locus YJL115W, strain asf1, active compounds read low 0.996 | locus YJL134W, strain LCB3, active compounds read low 1.01 | locus YJL154C, strain vps35, active compounds read low 0.983 | locus YJL168C, strain set2, active compounds read low 0.986 | locus YJL187C, strain SWE1 (second series), active compounds read low 0.986 | locus YJR043C, strain POL32, active compounds read low 0.97
active: locus YAL030W, strain snc1, active compounds read low 0.884 | locus YBL061C, strain skt5, active compounds read low 0.754 | locus YBR009C, strain hhf1, active compounds read low 0.658 | locus YBR023C, strain chs3, active compounds read low 0.7 | locus YBR231C, strain swc5, active compounds read low 0.862 | locus YBR279W, strain paf1, active compounds read low 0.907 | locus YCL011C, strain gbp2, active compounds read low 0.811 | locus YCL016C, strain dcc1, active compounds read low 0.859 | locus YDL005C, strain med2, active compounds read low 0.848 | locus YDL192W, strain arf1, active compounds read low 0.872 | locus YDR137W, strain rgp1, active compounds read low 0.67 | locus YDR159W, strain sac3, active compounds read low 0.603 | locus YDR195W, strain ref2 0.318 | locus YDR297W, strain sur2, active compounds read low 0.906 | locus YDR392W, strain spt3, active compounds read low 0.301 | locus YEL003W, strain gim4, active compounds read low 0.848 | locus YEL061C, strain CIN8 (second series), active compounds read low 0.875 | locus YEL061C, strain CIN8, active compounds read low 0.917 | locus YER015W, strain faa2, active compounds read low 0.86 | locus YER016W, strain bim1, active compounds read low 0.904 | locus YER111C, strain swi4, active compounds read low 0.77 | locus YER155C, strain BEM2 (second series), active compounds read low 0.74 | locus YER155C, strain BEM2, active compounds read low 0.876 | locus YFR010W, strain ubp6, active compounds read low 0.863 | locus YGL086W, strain mad1, active compounds read low 0.911 | locus YGL173C, strain kem1, active compounds read low 0.795 | locus YGL240W, strain doc1, active compounds read low 0.805 | locus YGL253W, strain hxk2, active compounds read low 0.897 | locus YHR027C, strain rpn1, active compounds read low 0.888 | locus YHR142W, strain chs7, active compounds read low 0.605 | locus YJL095W, strain BCK1 (second series), active compounds read low 0.699 | locus YJL129C, strain trk1, active compounds read low 0.859 | locus YJL164C, strain tpk1, active compounds read low 0.753 | locus YJL166W, strain qcr8, active compounds read low 0.669 | locus YJL187C, strain SWE1, active compounds read low 0.833
